Compounds with a hit are over-represented: about 10% of the library has one in this group of screens.
HEK cytotox = HEK 293 cell cytotoxicity; HEK 293 viability, ATP luminescence (CellTiter-Glo), 48-72 h; Potency, µM (doses to about 115 µM), for the others: top-dose activity change, negative = cytotoxicity, hits mostly inhibitors; 6.6% of 94,000 active; further: nearly all actives have a fitted effect of over 60% in size
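Read-out: CellTiter-Glo ATP luminescence. Cells: HEK 293, 250 cells/well. Exposure: 48 or 72 hr, 37 degree Celsius.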
NIH3T3 tox = NIH 3T3 cell cytotoxicity; AID 1345082; Potency, µM (highest dose often 96.7 µM), for inactives: at the highest dose activity change, negative = cytotoxicity, hits mostly inhibitors; 4.3% of 94,000 active; NIH 3T3 viability, CellTiter-Glo ATP luminescence, 48-72 h; further: nearly all actives have a fitted effect of over 55% in size
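Viability of NIH 3T3 cells after 48 or 72 hr compound treatment at 37 °C was assessed by CellTiter-Glo, with luminescence imaged following a 10 min room-temperature step.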
Luciferase inh = blocks purified firefly luciferase enzyme activity; P08659; AID 1347043; purified P. pyralis luciferase, luminescence, biochemical; Potency, µM (highest dose often 115 µM), actives largely listed as inhibitors; 2.5% of 76,000 active; further: nearly all actives have a fitted effect of over 65% in size
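Luminescence read by CCD imaging after purified firefly luciferase (10nM final) was added to substrate buffer holding 10uM D-luciferin and 10uM ATP, pH 7.5, pre-dosed with compound.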
NPR1 antag = human Npr1 receptor antagonism | HEK293 hNpr1 GloSensor cGMP, ANP-stimulated luminescence | Potency, µM (titrated, usually from 46.3 µM), without a hit: at the top dose activity change, negative = inhibition, most hits filed as inhibitors | 1.6% of 76,000 active; calls by dose curve; further: nearly all actives have a fitted effect of over 60% in size
Target sequence (P16066 whole entry, looked up): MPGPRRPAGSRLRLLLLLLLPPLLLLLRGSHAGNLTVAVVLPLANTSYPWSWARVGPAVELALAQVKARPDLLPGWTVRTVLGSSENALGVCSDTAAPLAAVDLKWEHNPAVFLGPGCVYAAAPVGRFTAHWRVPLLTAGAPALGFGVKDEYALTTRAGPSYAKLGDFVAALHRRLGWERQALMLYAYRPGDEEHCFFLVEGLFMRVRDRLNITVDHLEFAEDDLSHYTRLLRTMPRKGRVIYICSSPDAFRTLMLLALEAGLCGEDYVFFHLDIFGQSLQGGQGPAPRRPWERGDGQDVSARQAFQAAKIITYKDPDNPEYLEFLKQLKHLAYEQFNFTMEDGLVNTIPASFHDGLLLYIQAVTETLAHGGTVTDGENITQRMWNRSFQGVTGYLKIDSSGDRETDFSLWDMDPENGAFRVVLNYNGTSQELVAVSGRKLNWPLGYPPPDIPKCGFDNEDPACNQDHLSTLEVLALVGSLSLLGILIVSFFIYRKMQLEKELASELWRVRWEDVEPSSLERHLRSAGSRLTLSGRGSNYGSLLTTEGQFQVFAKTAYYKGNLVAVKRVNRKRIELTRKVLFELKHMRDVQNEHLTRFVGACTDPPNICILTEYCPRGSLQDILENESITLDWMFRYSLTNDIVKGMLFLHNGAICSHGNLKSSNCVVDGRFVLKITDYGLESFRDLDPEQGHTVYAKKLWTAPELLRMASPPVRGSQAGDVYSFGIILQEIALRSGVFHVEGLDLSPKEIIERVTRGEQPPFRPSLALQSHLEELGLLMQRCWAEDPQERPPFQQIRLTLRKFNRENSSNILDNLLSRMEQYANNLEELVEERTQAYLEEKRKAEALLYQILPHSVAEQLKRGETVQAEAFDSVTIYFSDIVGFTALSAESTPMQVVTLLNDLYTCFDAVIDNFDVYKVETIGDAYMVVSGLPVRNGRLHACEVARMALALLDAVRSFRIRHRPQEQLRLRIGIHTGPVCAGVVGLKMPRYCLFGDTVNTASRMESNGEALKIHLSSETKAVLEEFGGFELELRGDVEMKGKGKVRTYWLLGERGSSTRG
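Compound pre-incubated 30 min at room temperature on GloSensor-loaded HEK293 cells stably carrying hNpr1 and the pGS-40F cGMP biosensor. Stimulation uses hNppA at 0.1 nM final; luminescence is taken at baseline and 20 min post-agonist.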
GPT2 inh = inhibitors of human GPT2 alanine aminotransferase. Q8TD30. Recombinant GPT2, coupled pyruvate oxidase/HRP Amplex Red fluorescence. Potency, µM (top dose mostly 57.7 µM), for inactives: top-dose activity change, negative = inhibition, most hits filed as inhibitors. 0.25% of 100,000 active. AID 1671188; further: nearly all actives have a fitted effect of over 60% in size
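Fluorescence of coupled pyruvate oxidase/HRP/Amplex Red system (50uM Amplex, 30 min, dark) reports pyruvate formed by GPT2. Enzyme reaction: 10ng/uL GPT2, 2mM L-alanine, 250uM a-KG, 30 min room temperature, pH 7.5; 50uM AOA control.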
Active calls of the source: *; ! = repeats disagree; [ ] = remark or other dose. Unless noted, the call rests on the fitted dose curve; in most records, active means well fitted curve in the direction sought with a large enough effect; inconclusive means small, poorly fitted or top-dose-only effect, or another doubt; inactive means no such curve, though single readings can be large; an effect the other way counts as inactive or inconclusive. On the % scale 0 is the no-effect control and ±100 the full control effect; potency means the concentration at half of the fitted maximal effect.

What do the screens show for `COc1ccc(-c2cccc(C(=O)N3CCN(C(=O)N(C)C)CC3)c2)nn1`?
HEK cytotox: -12%; NIH3T3 tox: -24%

What do the screens show for `CCOc1cc(C(=O)NC2CCN(c3cc(-c4ccccc4)[nH]n3)CC2)cc(OCC)c1OCC`?
HEK cytotox: 45µM*; NIH3T3 tox: inconclusive; Luciferase inh: inactive; NPR1 antag: -1%; GPT2 inh: 1%

What do the screens show for `CN1c2cccnc2CN(CC2CCCCC2)CC[C@H]1CO`?
HEK cytotox: inconclusive; NIH3T3 tox: 50µM*; Luciferase inh: inactive; NPR1 antag: -2%[70.6 µM]; GPT2 inh: 0%[88.5 µM]

Results for C=CCC1(CO)CCCN(CC(=O)NCCc2ccc(Cl)cc2)C1 (centres undefined) ?
HEK cytotox: inconclusive; NIH3T3 tox: -25%; Luciferase inh: inactive; NPR1 antag: -2%; GPT2 inh: inactive

How did COCCNC(=O)C1(C)CN(Cc2ccccc2)Cc2ccc(NCC(C)C)nc21 (centres undefined) do in these assays?
HEK cytotox: 40µM*; NIH3T3 tox: 22µM*; Luciferase inh: inactive; NPR1 antag: -12%[70.6 µM]; GPT2 inh: -36%[88.5 µM]

Results for COc1ccccc1Cn1c(=O)c(C(=O)N2CCN(C(=O)Nc3ccc(Cl)cc3)CC2)nc2cccnc21 ?
HEK cytotox: inconclusive; NIH3T3 tox: inconclusive; GPT2 inh: 1%

What do the screens show for `CC1(c2noc(C3CC3)n2)CCN(C(=O)CCc2nc3ccc(Cl)cc3[nH]2)CC1`?
HEK cytotox: inconclusive; NIH3T3 tox: -23%; Luciferase inh: inactive; NPR1 antag: -20%; GPT2 inh: inactive

Results for Cc1cc(NC(=O)c2ccc3c(c2)N(C)C2CCCCN2C3=O)ccc1F (centres undefined) ?
HEK cytotox: inconclusive; NIH3T3 tox: inconclusive; Luciferase inh: 22µM*; NPR1 antag: -24%; GPT2 inh: inactive

How did Cc1ccc(C(=O)N2CCc3[nH]nc(C(=O)NCCCc4ccccc4)c3C2)cc1C do in these assays?
HEK cytotox: inconclusive; NIH3T3 tox: inconclusive; GPT2 inh: 4%

Results for Clc1cc(NCC2CCCCCC2)n2nccc2n1 ?
HEK cytotox: inconclusive; NIH3T3 tox: 32µM*; Luciferase inh: inactive; NPR1 antag: -28%[70.6 µM]; GPT2 inh: inactive

How did FC(F)(F)c1cccc(CN2CCOC[C@H](Oc3cccnc3)C2)c1 do in these assays?
HEK cytotox: inconclusive; NIH3T3 tox: inconclusive; Luciferase inh: inactive; NPR1 antag: -4%[70.6 µM]; GPT2 inh: -17%[88.5 µM]

What do the screens show for `Cc1nn2c(c1-c1ccccc1[S+](C)(=O)[O-])N(Cc1ccccc1)CCC2`?
HEK cytotox: inconclusive; NIH3T3 tox: 10µM*; Luciferase inh: inactive; NPR1 antag: -2%[70.6 µM]; GPT2 inh: 0%[88.5 µM]

Results for Cc1ccc(NC(=O)N2CCc3c(C(=O)NCCCN4CCCC4=O)cccc32)cc1 ?
HEK cytotox: 45µM*; NIH3T3 tox: inconclusive; Luciferase inh: 0.28µM*; NPR1 antag: 1.4µM*; GPT2 inh: -7%

How did CCCN1CCCCC12Cc1ccccc1CN(C(=O)c1c(C)noc1C)C2 (centres undefined) do in these assays?
HEK cytotox: inconclusive; NIH3T3 tox: 32µM*; GPT2 inh: inactive

Results for CC(C)NC(=O)c1cc(-c2ccc(F)cc2)nc2c1cnn2C ?
HEK cytotox: 79µM*; NIH3T3 tox: inconclusive

What do the screens show for `CN(CCc1noc(C2CN(Cc3ccc(F)c(F)c3)C2)n1)C(=O)C1CC1`?
HEK cytotox: inconclusive; NIH3T3 tox: inconclusive; Luciferase inh: inactive; NPR1 antag: -3%; GPT2 inh: 2%

How did CC(=O)Nc1cccc(-c2ccnc(-c3nnc(C)n3CCN3CCOCC3)c2)c1 do in these assays?
HEK cytotox: -12%[172 µM]; NIH3T3 tox: inconclusive; Luciferase inh: inactive; NPR1 antag: -2%[70.6 µM]; GPT2 inh: -20%[88.5 µM]

Results for CC1=C[C@@H](CNC(=O)COCC(=O)O)[C@H](C(C)C)C[C@H]1Cc1nc2c(C)cccc2[nH]1 ?
HEK cytotox: -22%[172 µM]; NIH3T3 tox: -11%[174 µM]; Luciferase inh: inactive; NPR1 antag: -5%[70.6 µM]; GPT2 inh: inactive

Results for COc1ccc(-c2cc3nc4c(c(=O)n3[nH]2)CN(C(=O)Cc2ccccc2)CC4)cc1 ?
HEK cytotox: 3%; NIH3T3 tox: -7%; Luciferase inh: inconclusive; NPR1 antag: 4%; GPT2 inh: inactive

What do the screens show for `CCN1CCN(C(=O)c2cc(-c3cccc(C(F)(F)F)c3)nc3c2cnn3C)CC1`?
HEK cytotox: inconclusive; NIH3T3 tox: 32µM*; GPT2 inh: 1%

High-throughput results: PubChem BioAssay, National Center for Advancing Translational Sciences (NCATS)
